The nature of assay [1]: Caspase-3/7 induction in CHO-K1 cells by small molecules, qHTS cell viability counter screen (AID 1346979). Also: nearly all actives have a fitted effect of over 35% in size. Also: potency is read from the fitted curve at half-maximal effect. In short, it runs like this:
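Cytotoxicity counter screen: CellTiter-Fluor added to compound-treated wild-type CHO-K1 cells at 16 h (37C, 5% CO2), fluorescence measured 1 h later; same wells as caspase-3/7 measurement.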
A general note: Quantitative high-throughput screening tests each substance at several concentrations.

The nature of assay [2]: Caspase-3/7 induction in CHO-K1 cells by small molecules, qHTS assay (AID 1346980). Also: nearly all actives have a fitted effect of over 15% in size. The method in brief: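 Wild-type cells were seeded at 1,500 per well and settled 5 hr at 37 C, 5% CO2, then exposed to DMSO-dissolved compounds for 17 hr. Caspase-Glo 3/7 reagent was added, and luminescence was read after 30min at room temperature.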
Assay [3] has as its target Nuclear receptor subfamily 1 group I member 2 (Homo sapiens) (UniProt O75469). The experiment in a line: Human pregnane X receptor (PXR) small molecule agonists, qHTS assay (AID 1346982). Also: nearly all actives have a fitted effect of over 35% in size. Also: potency is read from the fitted curve at half-maximal effect. In short, it runs like this: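 After plating in 5% charcoal-stripped FBS and a 5 hr rest, PXR-Luc HepG2 cells received compounds in DMSO. Following 24 hr at 37 C, ONE-Glo was added and light output read.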

The target in assay [4] is Nuclear receptor subfamily 1 group I member 2 (Rattus norvegicus) (UniProt Q9R1A7). The assay can be described thus: Rat pregnane X receptor (rPXR) activation by small molecules, qHTS assay (AID 1346983). Also: nearly all actives have a fitted effect of over 20% in size. Also: potency is read from the fitted curve at half-maximal effect. The note with it: rPXR luciferase reporter cells, One-Glo luminescence, 24 h; max activation: stronger effect = higher value. In short, it runs like this: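 Cell-based rPXR luciferase reporter assay, 2,000 cells per well, rested 5hr at 37 C before compound addition in DMSO, then 24 hr at 37 C. One-Glo reagent was added and luminescence read after 30 min at room temperature.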
Nuclear receptor subfamily 1 group I member 2 (Rattus norvegicus), sequence (Q9R1A7 whole entry, looked up): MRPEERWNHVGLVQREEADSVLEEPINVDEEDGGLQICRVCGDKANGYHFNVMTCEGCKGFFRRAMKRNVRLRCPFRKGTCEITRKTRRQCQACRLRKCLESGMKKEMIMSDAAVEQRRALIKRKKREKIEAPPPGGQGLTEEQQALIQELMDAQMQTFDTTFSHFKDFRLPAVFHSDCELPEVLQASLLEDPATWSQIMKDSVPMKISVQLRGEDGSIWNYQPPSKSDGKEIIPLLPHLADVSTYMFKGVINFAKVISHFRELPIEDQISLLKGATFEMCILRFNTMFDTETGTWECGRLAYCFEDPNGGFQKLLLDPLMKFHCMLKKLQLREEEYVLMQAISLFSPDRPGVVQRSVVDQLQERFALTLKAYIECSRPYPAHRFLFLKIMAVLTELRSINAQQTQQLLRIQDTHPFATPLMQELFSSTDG

Assay [5] concerns the target Nuclear receptor subfamily 1 group I member 2 (Homo sapiens) (UniProt O75469). The assay can be described thus: Human pregnane X receptor (PXR) activation by small molecules, qHTS assay (AID 1346985). Also: nearly all actives have a fitted effect of over 40% in size. In short, it runs like this: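 DPX-2 cells (HepG2 co-transfected with a PXR response element and a CYP3A4-promoter luciferase construct) were seeded at 2,000 per well, rested 5 hr at 37C, then exposed to DMSO-dissolved compounds for 24 hr. Activation was read as luciferase luminescence.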

Assay [6] in a line: Caspase-3/7 induction in HepG2 cells by small molecules, qHTS assay (AID 1346978). Also: nearly all actives have a fitted effect of over 15% in size. Also: potency is read from the fitted curve at half-maximal effect. In short, it runs like this:
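Wild-type HepG2 cells (2,000/well) were settled 5 h at 37 C, 5% CO2, then exposed to compounds in DMSO for 17 h. Caspase-3/7 activity was read by luminescence 30 min after adding Caspase-Glo 3/7 reagent at room temperature.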

Assay [7] addresses Cytochrome P450 2D6 (Homo sapiens) (UniProt P10635). The experiment in a line: Cytochrome P450 Family 2 Subfamily D Member 6 (CYP2D6) small molecule antagonists: luciferase reporter qHTS assay (AID 1671196). Also: nearly all actives have a fitted effect of over 50% in size. Also: potency is read from the fitted curve at half-maximal effect. In short, it runs like this:
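Quantitative HTS of Tox21 chemicals against CYP2D6 using a luminescent proluciferin substrate. After NADPH addition, 1 h room-temperature reaction; luminescence recorded 20 min post detection reagent.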
(Reporter assays use an easily measured gene product as a stand-in for the process of interest.)

Assay [8] addresses Cytochrome P450 2C19 (Homo sapiens) (UniProt P33261). The experiment in a line: Cytochrome P450 Family 2 Subfamily C Member 19 (CYP2C19) small molecule antagonists: luciferase reporter qHTS assay (AID 1671197). Also: nearly all actives have a fitted effect of over 65% in size. Also: potency is read from the fitted curve at half-maximal effect. The method in brief: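 Enzyme-substrate mix with proluciferin substrate (P450-Glo CYP2C19 system) preincubated with compounds 10 min at room temperature; NADPH regeneration solution added, 37C for 1 h; detection reagent stops reaction, luminescence read after 20 min. Ketoconazole positive control.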

A short description of assay [9]: Caspase-3/7 induction in HepG2 cells by small molecules, qHTS cell viability counter screen (AID 1346981). Also: series mostly up to about 92 µM; nearly all actives have a fitted effect of over 30% in size. The method in brief:
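The parent HepG2 line is plated at 2,000 cells per well and rested 5 hr before compound pinning from DMSO stocks. Following a 16-hr treatment at 37 C, a fluorogenic live-cell substrate (CellTiter-Fluor) reports viability after 1 hr.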

Assay [10] has as its target Nuclear receptor subfamily 1 group I member 2 (Homo sapiens) (UniProt O75469). The assay can be described thus: CYP3A4 induction through human pregnane X receptor (PXR) by small molecules, qHTS assay (AID 1346984). Also: nearly all actives have a fitted effect of over 40% in size. In short, it runs like this: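 Human PXR activation is tracked via CYP3A4 promoter-luciferase in DPX-2 (HepG2) cells. Compounds treat cells for 24hr at 37C, and luminescence is read after One-Glo.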

The record followed here is PubChem BioAssay (Tox21).

Values joined by “and” are separate entries in the source; they are usually repeats but may differ in a detail not shown here. Identical values can stand only once. Records with an inconclusive call do not appear. The source holds several records for some structures; these can differ, active in one and inactive in another. Active and inactive are the calls of the source. Calls follow the shape of the dose curve; as a rule, active = well fitted curve in the direction sought with a large enough effect in the repeat runs; inconclusive = weak or mixed curves; inactive = no such curve, though single readings can be large; an effect the other way counts as inactive or inconclusive.
% is scaled to controls: 0 for no effect and ±100 for the full control effect.

Cytochrome P450 2C19 (Homo sapiens), sequence (P33261 whole entry, looked up): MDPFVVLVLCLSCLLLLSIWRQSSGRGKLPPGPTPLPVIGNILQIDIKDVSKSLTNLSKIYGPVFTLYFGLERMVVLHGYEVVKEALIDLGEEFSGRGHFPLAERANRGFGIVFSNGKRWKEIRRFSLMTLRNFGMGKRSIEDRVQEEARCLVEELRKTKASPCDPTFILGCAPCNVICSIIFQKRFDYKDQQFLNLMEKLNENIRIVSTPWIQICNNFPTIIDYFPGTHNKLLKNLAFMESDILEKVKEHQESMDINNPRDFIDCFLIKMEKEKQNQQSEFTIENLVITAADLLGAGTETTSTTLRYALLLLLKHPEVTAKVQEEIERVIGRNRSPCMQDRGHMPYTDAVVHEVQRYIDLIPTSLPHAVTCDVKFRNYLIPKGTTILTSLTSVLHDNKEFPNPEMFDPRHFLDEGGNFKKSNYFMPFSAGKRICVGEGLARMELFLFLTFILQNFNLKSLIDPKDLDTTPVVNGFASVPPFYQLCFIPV
Cytochrome P450 2D6 (Homo sapiens), sequence (P10635 whole entry, looked up): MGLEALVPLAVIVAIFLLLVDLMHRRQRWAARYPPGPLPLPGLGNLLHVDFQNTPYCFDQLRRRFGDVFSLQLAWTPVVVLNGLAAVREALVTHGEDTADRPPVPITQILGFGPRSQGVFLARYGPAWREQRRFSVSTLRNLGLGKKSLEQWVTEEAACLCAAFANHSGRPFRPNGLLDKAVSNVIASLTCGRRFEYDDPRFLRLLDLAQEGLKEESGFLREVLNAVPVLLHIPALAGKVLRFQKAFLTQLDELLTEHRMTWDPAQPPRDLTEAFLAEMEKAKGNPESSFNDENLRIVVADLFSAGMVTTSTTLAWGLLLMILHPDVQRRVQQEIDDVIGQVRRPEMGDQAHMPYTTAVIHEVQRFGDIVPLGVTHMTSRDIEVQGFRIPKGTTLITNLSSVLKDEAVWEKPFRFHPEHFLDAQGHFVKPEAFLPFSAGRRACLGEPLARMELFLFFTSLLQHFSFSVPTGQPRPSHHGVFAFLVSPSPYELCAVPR
Nuclear receptor subfamily 1 group I member 2 (Homo sapiens), sequence (O75469 whole entry, looked up): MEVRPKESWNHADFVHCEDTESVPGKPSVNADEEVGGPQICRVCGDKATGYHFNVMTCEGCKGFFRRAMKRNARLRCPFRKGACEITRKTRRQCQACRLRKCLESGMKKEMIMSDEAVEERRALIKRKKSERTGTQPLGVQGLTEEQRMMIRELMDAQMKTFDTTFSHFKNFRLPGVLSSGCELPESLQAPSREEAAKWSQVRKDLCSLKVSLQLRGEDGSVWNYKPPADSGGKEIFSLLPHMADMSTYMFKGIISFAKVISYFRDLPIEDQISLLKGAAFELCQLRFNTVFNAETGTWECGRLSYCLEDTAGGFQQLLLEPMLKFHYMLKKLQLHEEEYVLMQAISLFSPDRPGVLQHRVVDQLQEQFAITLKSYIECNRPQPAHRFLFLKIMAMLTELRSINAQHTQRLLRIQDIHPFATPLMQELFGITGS

For the molecule `CN1[C@@H]2CC(OC(=O)[C@H](CO)c3ccccc3)C[C@H]1[C@@H]1O[C@@H]12` (stereo partly specified), the Potency entry in assay [1], in assay [2] and in assay [3] was “inactive” each time. In addition, the max activation in [4] is 6.06% (inactive) and -0.026% (inactive). Further, the call in [5] was inactive.

As for `O=CC(=O)c1ccccc1`, the Potency result in assay [6], in assay [2] and in assay [3] was “inactive” each time. Moreover, the Potency is 12.6 µM (active) in [7] and 35.6 µM (active) in [8].

Regarding `CC(=O)CC(c1ccccc1)c1c(O)c2ccccc2oc1=O` (stereo unspecified), the Potency in assay [1] is 68.9 µM (active) and inactive. Moreover, the Potency entry in assay [2] and in [9] was “inactive” each time. Moreover, the max activation in assay [4] is -3.82% (inactive).

Regarding `Cc1cc(=O)oc2cc(O)ccc12`, the Potency result in [6], in assay [2], in [3], in assay [10], in assay [7] and in assay [8] was “inactive” throughout. In addition, the max activation in assay [4] is -6.81% (inactive). Also, the molecule was called inactive in assay [5].

As to `C=C1CC[C@H](O)C/C1=C\C=C1/CCC[C@]2(C)[C@@H]([C@H](C)CCCC(C)C)CC[C@@H]12`, the Potency in assay [1] was 48.1 µM (active); in [3], 17.1 µM (active); in assay [8], 35.3 µM (active). Moreover, the Potency entry in assay [9], in assay [10] and in assay [7] was “inactive” in each case. Besides, the max activation in assay [4] was 1.13% (inactive).

As to `OC[C@H]1O[C@H](O[C@]2(CCl)O[C@H](CCl)[C@@H](O)[C@@H]2O)[C@H](O)[C@@H](O)[C@H]1Cl`, the Potency entry in assay [6], in assay [1], in assay [2], in assay [3], in [7] and in assay [8] was “inactive” throughout.

Regarding `COc1ccc2c(c1)c(CC(=O)O)c(C)n2C(=O)c1ccc(Cl)cc1`, the Potency entry in assay [6], in assay [2], in assay [3] and in assay [8] was “inactive” each time. In addition, the Potency in assay [1] is 61.5 µM (active); in assay [7], 35.8 µM (active) and inactive.

Take `CC1(C)O[C@@H]2C[C@H]3[C@@H]4CCC5=CC(=O)C=C[C@]5(C)[C@@]4(F)[C@@H](O)C[C@]3(C)[C@]2(C(=O)CO)O1`: the Potency result in assay [6], in [1], in [2] and in assay [8] was “inactive” in each case. Also, the Potency was 12.6 µM (active) in [4]; 31.9 µM (active) and inactive in assay [7].

Consider `COc1ccc(OC(F)(F)F)cc1CN[C@H]1CCCN[C@H]1c1ccccc1`, for which the Potency was 61.1 µM (active) in [1], 4.86 µM (active) in assay [3] and 79.6 µM (active) in assay [8]. In addition, the Potency entry in assay [2] is “inactive”.

For the molecule `C/C=C/C=C/C(=O)O`, the Potency result in assay [6], in assay [1] and in assay [2] was “inactive” each time. Besides, the max activation in [4] is 0.352% (inactive).

Turning to `F[B-](F)(F)F`, the Potency entry in [6], in assay [1], in assay [2], in [3] and in assay [7] was “inactive” each time. Moreover, the Potency in assay [8] is 73.9 µM (active) and inactive and 79.6 µM (active).

As for `C1CCC(C(CC2CCCCN2)C2CCCCC2)CC1` (stereo unspecified), the Potency was 33.5 µM (active) in assay [6], 6.68 µM (active) in assay [3], 1.1 µM (active) in [7] and 24.5 µM (active) in [8]. The max activation in [4] was -20.4% (inactive). In addition, in [10], the Potency result is “inactive”. Moreover, in assay [5], the result was inactive.

For `CC(C)c1c(C(=O)Nc2ccccc2)c(-c2ccccc2)c(-c2ccc(F)cc2)n1CC[C@@H](O)C[C@@H](O)CC(=O)O`, in assay [6], the Potency was 26.3 µM (active). Moreover, the Potency result in [2] and in assay [9] was “inactive” each time.
